Source: PubChem BioAssay (several laboratories)
CYP2C19 act: activators of human cytochrome P450 2C19. P33261. recombinant CYP2C19, luciferin-H EGE luminescence; hits give high values; 0 = fully inhibited enzyme, 1 = untreated enzyme. activation factor at 5 µM. 96,000 tested, under 10 active;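 active = activation factor of at least 2 at 5 µM in the primary screen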;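 also: 0 = wells with 2.5 mM tranylcypromine and 1 = vehicle-only wells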
Cav3 T inh: inhibitors of human Cav3.2 T-type calcium channel; O95180; Cav3.2-expressing cells, Fluo-4 calcium fluorescence FDSS; hits give low values; B-score at 10 µM; actives 4% (n = 100,000);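 active = single-dose well whose peak fluorescence ratio is a statistical outlier from its plate by either plate-standardised score or position-corrected B-score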
CYP2C9 act: activators of human CYP2C9; activation factor at 5 µM; P11712; recombinant CYP2C9, luciferin-H conversion, luminescence; hits give high values; factor 1 = untreated enzyme, 0 = blocked; actives 1.4% (n = 96,000);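 active = activation factor of 2 or more for CYP2C9 at a 5 µM dose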;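 also: 0 = sulfaphenazole-blocked wells and 1 = vehicle-only wells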
Target sequence (P11712 whole entry, looked up): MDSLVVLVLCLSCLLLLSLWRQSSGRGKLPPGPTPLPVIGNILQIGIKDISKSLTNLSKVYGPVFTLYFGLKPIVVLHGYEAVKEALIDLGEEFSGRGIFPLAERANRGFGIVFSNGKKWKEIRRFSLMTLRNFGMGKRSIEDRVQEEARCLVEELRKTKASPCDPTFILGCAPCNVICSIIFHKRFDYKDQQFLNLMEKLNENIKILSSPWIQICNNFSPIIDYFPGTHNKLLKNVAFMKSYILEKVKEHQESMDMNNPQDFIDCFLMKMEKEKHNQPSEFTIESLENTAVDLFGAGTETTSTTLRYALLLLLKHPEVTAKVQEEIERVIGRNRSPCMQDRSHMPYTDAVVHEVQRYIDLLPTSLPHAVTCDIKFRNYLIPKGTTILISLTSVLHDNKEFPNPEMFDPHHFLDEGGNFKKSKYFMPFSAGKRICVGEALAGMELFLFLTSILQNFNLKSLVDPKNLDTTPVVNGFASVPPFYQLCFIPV
CYP2C9 inhib: human CYP2C9 inhibition | CYP2C9 Supersomes, luciferin-H conversion, luminescence | inhibition, % at 5 µM | actives 20% (n = 96,000) | AID 777;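 active = blocking of liver enzyme CYP2C9 beyond about 50% at 5 µM, limit read from the data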
CYP2C19 inhib: inhibitors of human CYP2C19; P33261; CYP2C19 Supersomes, luciferin-H EGE luminescence, 30 min; inhibition, % at 5 µM; actives 21% (n = 96,000); AID 778;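 active = CYP2C19 inhibition above a set limit at 5 µM in the primary screen, cut at about 50% in these data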;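 also: plate controls were negative control wells for no effect and 2.5 mM tranylcypromine positive control for full effect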
* hit, by the source's call; / = not tested or not shown. An excerpt weighted towards active compounds, which were near 27% of everything screened.

SMILES	CYP2C19 act	Cav3 T inh	CYP2C9 act	CYP2C9 inhib	CYP2C19 inhib
O=C(c1ccccc1F)N(Cc1ccc2c(c1)OCO2)Cc1cc2cc3c(cc2n2nnnc12)OCO3	0.2	-1.37	0.5	50.3*	77.7*
CCOC(=O)Cc1c(C)nc2c(C#N)c[nH]n2c1=O	0.7	0.327	1	3.2	25.2
COCCN1CCN(c2cc(-c3ccccc3)nc3cc(-c4cccc(F)c4)nn23)CC1	/	0.271	/	/	/
Cc1ccc2c(CC(=O)N3CCc4ccccc43)coc2c1	0.2	-2.53	0.6	42.8	78.8*
C[C@@H](NCCc1ccc(O)cc1)[C@@H](O)c1ccc(O)cc1	/	0.228	/	/	/
COC(C[C@@H](O)C[C@@H](O)[C@@H](C)OCc1ccccc1)OC	/	-0.781	/	/	/
O=C(OCn1nnc2ccccc2c1=O)c1cccnc1	0.8	0.237	0.9	5.2	16.9
COc1cc(C(=O)NCc2nnc(SCC(=O)N3CCc4ccccc43)o2)cc(OC)c1OC	0.4	/	0.2	78.7*	63.6*
N#C/C(=C\c1cccs1)Sc1nc2ccccc2s1	0	/	0.5	49.7	96.1*
CN(C)C(=O)Cn1c(SCC(=O)N2CCCc3ccccc32)nc2ccccc21	1	0.297	1	-0.4	3.4
CCOC(=O)C1=C(C)NC(=O)NC1c1ccc(N(CC)CC)cc1 (centres undefined)	0.8	-0.0953	0.5	52.4*	16.9
Cc1cc(NC(=O)Cn2cnc3c2c(=O)n(C)c(=O)n3C)n(-c2ccccc2)n1	1.1	-0.8	1	-2.2	-13.5
CCCOc1ccc(N2C(=O)CC(N3CCN(c4ccccc4OC)CC3)C2=O)cc1 (centres undefined)	1	-0.0354	1.1	-13.4	1.3
Cc1ccc(NC(=O)N2CCc3ccccc3C2)cc1	0.1	-1.11	0.9	11.6	92.9*
COc1ccc(CN2CC(C(=O)NCCc3ccc(C)cc3)CC2=O)cc1 (centres undefined)	0.6	0.0319	0.7	31.6	39.1
COc1ccc(OC)c(C(C(=O)NCc2ccco2)N(C(=O)Cn2nnc3ccccc32)C(C)C)c1 (centres undefined)	0.4	0.842	0.9	11.7	62.3*
Cc1ccc(C)c(NC(=S)NCc2cccn2C)c1	0.7	/	1.3	-32.9	28.9
CC(=O)c1nc2ccccc2n1S(=O)(=O)c1ccc(C)cc1	1	-0.412	1.1	-5.1	-0.4
c1ccc(-c2cc(-c3nn4c(-c5ccco5)nnc4s3)c3ccccc3n2)cc1	0.6	-0.764	0.2	77.3*	37.2
COC(=O)c1ccc(-c2ccco2)n1Cc1cccc(C)c1	0.4	-0.122	0.2	81.1*	59.6*
O=C(COC(=O)c1ccccc1)Nc1ccccc1N1CCOCC1	/	0.754	/	/	/
O=C(CSc1nnc(CCc2ccccc2)n1-c1ccc(Cl)cc1)NCc1ccccc1	0.2	-5.89*	0.1	89.3*	83.9*
COc1cc(NC(=O)Cc2cccs2)ccc1-n1cnnn1	0.5	-0.111	1	3.5	52.8*
Cc1ccccc1NC(=S)NCc1ccc2c(c1)OCO2	0.1	/	0.8	24.7	89.6*
CCC(Sc1ncccc1C(=O)OC(C)C)C(=O)N1CCOCC1 (centres undefined)	0.9	0.465	0.8	21.3	5.7
SMILES	CYP2C19 act	Cav3 T inh	CYP2C9 act	CYP2C9 inhib	CYP2C19 inhib
O=C(CSc1nc2c(sc3ccccc32)c(=O)n1Cc1ccco1)NCC1CCCO1 (centres undefined)	0.5	0.0668	0.3	68.1*	50.7*
Cc1ccc(SC[C@H](c2ccccc2)N2CCN(CC(C)C)CCC2=O)cc1	/	-0.803	/	/	/
COCCN(CCOC)S(=O)(=O)c1ccc(C(=O)Nc2nc(C)c(C(C)=O)s2)cc1	1.1	1.03	1.1	-7.9	-13.4
c1ccc(-c2ccc(OCCOCCn3cncn3)cc2)cc1	0.1	0.527	0.3	67.0*	94.7*
Cc1ccc2oc(=O)c3cnn(CC(=O)N(CCCN4CCOCC4)Cc4ccco4)c3c2c1	/	1.73	/	/	/
O=C1CC(=C2c3ccccc3-c3ccccc32)C(=O)N1CCN1CCN(c2ccccc2)CC1	/	0.00616	/	/	/
CCOC(=O)C(C)c1n[nH]c(=O)c2ccccc12 (centres undefined)	1	0.838	1	3.1	3.6
Cc1cccc(C)c1-n1nnnc1S(=O)(=O)Cc1ccccc1Cl	0.6	-0.893	0.2	83.3*	42.5
O=C(Cn1c(O)c(/C=C2\C=Nc3ccc(Br)cc32)sc1=O)N1CCCC1	0.3	/	0.1	90.7*	69.5*
CC(=O)Nc1nonc1-c1nc2ccccc2n1CC1CC1	0.8	-0.353	0.6	39.8	19.2
CCN(C(C)=O)c1cccc2ccccc12	1	1.03	0.9	6.0	4.7
CCn1c(SCC(=O)Nc2nc(C)cs2)nnc1C(NC(=O)c1ccccc1Cl)C(C)C (centres undefined)	0.5	-1.94	0.9	11.4	51.8*
CCCC(=O)Nc1ccc(NC(=O)c2ccccn2)cn1	0.8	-0.0234	1.2	-20.6	17.8
CCOc1ccc2nc(NCCNC(=O)C(C)C)c(C)cc2c1	0.2	-0.942	0.1	93.6*	77.0*
CN(Cc1nc(-c2cccnc2)no1)S(=O)(=O)c1ccccc1	0.3	0.757	0.9	14.9	73.8*
CCCCn1c(NC(=O)c2ccc(Br)o2)c(S(=O)(=O)c2ccccc2)c2nc3ccccc3nc21	0.9	-2.02	0.2	83.3*	9.2
Cc1ccc(SCCNC(=O)c2ccc(C)c(S(=O)(=O)Nc3ccccc3C)c2)cc1	0.3	-2.4	0.3	68.2*	66.9*
Cc1cc(C)n(C(=O)c2cccc(S(=O)(=O)N3CCOCC3)c2)n1	0.4	/	0.7	33.9	58.9*
O=C(c1cccc(-n2cnnn2)c1)N1CCOCC1	1.1	0.0927	1.2	-15.8	-13.3
O=C(Nc1ccccc1)c1cccnc1N1CCOCC1	0.9	/	1.2	-21.5	13.7
CCOC(=O)c1oc2ccccc2c1CN1CCN(C(=O)c2ccccc2)CC1	0.6	-0.846	0.5	45.5	42.7
COc1ccccc1OCCNC(=O)c1cccs1	0.1	0.648	0.5	52.0*	91.7*
CCOc1ccc(NC(=O)CC2C(=O)N(c3ccc(OC)cc3)C(=O)N2Cc2ccc(OC)cc2)cc1 (centres undefined)	/	-0.408	/	/	/
COCOc1ccc(-c2oc3c(C/C=C(\C)CCC=C(C)C)ccc(O)c3c(=O)c2OCOC)c(OCOC)c1	/	-1.84	/	/	/
COc1ccc(C)cc1-n1nnnc1SCc1cc(=O)n2cc(C)ccc2n1	0.4	-0.00758	0.9	12.7	60.6*
O=c1cc(CSc2nnnn2-c2ccccc2)[nH]c2[nH]n(-c3ccccc3)c(=O)c12	0.9	0.581	0.4	56.4*	5.3
